“And” between values parts separate entries of the source, which are not always exact repeats. Equal values may be shown once. Inconclusive results are not listed. More than one record can exist for a structure, and the calls need not agree. Values without a mark were called inactive. The source made the active and inactive calls. Calls come from the whole dose curve; as a rule, active = well fitted inhibition curve with a large enough effect; inconclusive = small, poorly fitted or top-dose-only effect; inactive = flat fitted curve, though single readings scatter.

The subject of experiment [1] is TAB109. The experiment in a line: qHTS profiling for inhibitors of Plasmodium falciparum proliferation (AID 504749). Note: potency is the fitted concentration of half-maximal effect. The note with it: P. falciparum in erythrocytes, SYBR Green DNA, 72 h; series mostly up to 28.7 µM. In a few lines: (§1)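 In a 72 h erythrocytic culture (37 C, humidified, 5% CO2) at 2.5% hematocrit and 0.3% starting parasitemia, compounds were tested; SYBR Green I in detergent lysis buffer stained parasite DNA overnight.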

Experiment [2] relates to TAB113. Described as above. To be noted: P. falciparum in erythrocytes, SYBR Green DNA, 72 h; series mostly up to 28.7 µM. In a few lines:
as §1

Experiment [3] relates to TAB165. Described as above. The note with it: P. falciparum in erythrocytes, SYBR Green DNA, 72 h; series mostly up to 28.7 µM. In a few lines: as §1
Experiment [4] deals with W2. The experiment is described as above. To be noted: P. falciparum in erythrocytes, SYBR Green DNA, 72 h; series mostly up to 28.7 µM. The method in brief:
as §1

The subject of experiment [5] is CRL-7250. As to the kind of experiment: Cytotoxic Profiling of Annotated Libraries Using Quantitative High-Throughput Screening (AID 1296008). For max response: % is set by controls: 0 for no effect and ±100 for the full control effect. Note: potency is the fitted concentration of half-maximal effect. To be noted: Five cell lines viability, CellTiter-Glo ATP luminescence, 48-72 h; max response: active compounds read low. The method in brief:
(§2)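 Cytotoxicity was measured as CellTiter-Glo ATP luminescence, read after 10 min at room temperature. Compound treatment of the cells lasted 48 or 72 hr at 37 degrees Celsius in a qHTS format.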

In experiment [6] the test system is HEK293. Described as above. To be noted: Five cell lines viability, CellTiter-Glo ATP luminescence, 48-72 h; max response: active compounds read low. In a few lines: as §2
Experiment [7] has as its system HaCat. Described as above. To be noted: Five cell lines viability, CellTiter-Glo ATP luminescence, 48-72 h; max response: active compounds read low. In a few lines: as §2
Experiment [8] concerns KB-3-1. Described as above. To be noted: Five cell lines viability, CellTiter-Glo ATP luminescence, 48-72 h; max response: active compounds read low. In a few lines:
as §2

Experiment [9] deals with NIH3T3. The experiment is described as above. The note with it: Five cell lines viability, CellTiter-Glo ATP luminescence, 48-72 h; max response: active compounds read low. The method in brief:
as §2

Experiment [10] concerns HACAT. As to the kind of experiment: qHTS assay to identify novel small-molecules to repurpose for Merkel cell carcinoma treatment (AID 1296009). To be noted: MCC and control cell lines, CellTiter-Glo viability, 72 h; series mostly up to 44.8 µM. The method in brief:
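Cell viability measured by CellTiter-Glo following 72 hr compound treatment at 37 degree celsius, with NPC and MIPE libraries tested in 8- and 11-point concentration series.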
Note: nearly all actives have a fitted effect of over 60% in size.

For the molecule `Cn1cnc2c1c(=O)[nH]c(=O)n2C`, the Potency result in experiment [1], in experiment [2], in [3] and in experiment [4] was “inactive” in each case. Further, the molecule was called inactive in experiment [5], in experiment [7] and in experiment [10]. The Potency was 9.35 µM (active) in experiment [6], 20.9 µM (active) in experiment [8] and 26.4 µM (active) in [9]. In addition, the max response in experiment [6] was 1.79%; in experiment [8] it was 6.57%; in [9], 1.38%.
Regarding `NCCCCCC(=O)O`, the Potency result in experiment [1], in experiment [2], in experiment [3] and in experiment [4] was “inactive” in each case. The max response is -1.72% in experiment [5]; -1.96% and 0.967% in experiment [6]; 14.6% and 4.29% in [8]; -2.83% and -5.79% in experiment [9]. Moreover, the result in experiment [5], in [7] and in [10] was inactive.
Take `CC(C)(Oc1ccc(C2CC2(Cl)Cl)cc1)C(=O)O` (stereo unspecified): the Potency entry in [1], in experiment [2], in experiment [3] and in [4] was “inactive” in each case. Further, the values for the max response in experiment [5], in experiment [6] and in [7] were -2.5%, -10.2% and -0.292%, respectively. Besides, the result in experiment [5], in experiment [7], in experiment [9] and in [10] was inactive.
In the case of `CC(C)(C)C(=O)Oc1ccc(S(=O)(=O)Nc2ccccc2C(=O)NCC(=O)O)cc1`, the Potency result in [1], in [2], in experiment [3] and in experiment [4] was “inactive” each time. In addition, the max response in experiment [5] is 4.89%; in experiment [6], -6.47%; in experiment [7] it was -9.37%; in experiment [9] it was -7.41% and -3.91%. Further, the outcome in [5], in experiment [6], in experiment [7] and in [10] was inactive.
In the case of `CC1COc2c(N3CCN(C)CC3)c(F)cc3c(=O)c(C(=O)O)cn1c23` (stereo unspecified), the max response in [5] was 1.02%; in experiment [6], -5.36%; in [8], 21.2%; in [9], -0.0145%. In addition, the outcome in experiment [5], in experiment [6], in experiment [7], in [8], in experiment [9] and in experiment [10] was inactive.
As to `CCc1cccc2c3c([nH]c12)C(CC)(CC(=O)O)OCC3` (stereo unspecified), the max response in [5] is -0.931%; in experiment [6], 1.01%; in experiment [7], 2.9%; in [9], 3.41% and -0.401%. In addition, the outcome in experiment [6], in experiment [7] and in [10] was inactive.
Turning to `C[C@](N)(Cc1ccc(O)c(O)c1)C(=O)O`, the Potency result in experiment [1], in experiment [2], in [3] and in experiment [4] was “inactive” in each case. Further, the max response in [5] was -8.13% and -6.61%; in experiment [6], -6.72%; in experiment [7], -5.55%; in experiment [9], 4.4%. In addition, the molecule was called inactive in [6], in experiment [7] and in [10].
In the case of `CCOC(=O)C(C)(C)Oc1ccc(Cl)cc1`, the Potency entry in [1], in experiment [2], in experiment [3] and in experiment [4] was “inactive” in each case. Besides, the max response is 2.19% and -5.27% in [5]; 4.89% in [6]; 9.24% and 4.33% in experiment [8]. Further, the molecule was called inactive in experiment [6], in [7], in experiment [9] and in experiment [10].
For `Cc1ccc(-c2cc(C(F)(F)F)nn2-c2ccc(S(N)(=O)=O)cc2)cc1`, the Potency in experiment [4] was 6.75 µM (active). Besides, the max response was -3.61% in experiment [5]; -17.2% in [6]; 4.57% and -3.85% in experiment [7]; 4.24% in experiment [9]. For the same molecule, the molecule was called inactive in experiment [5], in experiment [7] and in [10].
Turning to `CC(=O)OCC(CCn1cnc2cnc(N)nc21)COC(C)=O`, the Potency entry in experiment [1], in experiment [2], in experiment [3] and in experiment [4] was “inactive” throughout. Further, the max response in experiment [5] was 3.84%; in experiment [7] it was 1.33% and 3.92%; in experiment [8] it was 12.3% and 3.49%; in experiment [9] it was 3.32%. The outcome in experiment [5], in experiment [6] and in experiment [9] was inactive.
Take `COc1ccc2c(c1)c(CC(=O)O)c(C)n2C(=O)c1ccc(Cl)cc1`: the outcome in experiment [5], in experiment [6], in experiment [7] and in [10] was inactive. For the same molecule, the max response was -16.4% in [6]; -5.33% in experiment [7]; -1.64% and 1.2% in experiment [9].
Take `O=C1N(c2ccccc2)c2ccccc2C1(Cc1ccncc1)Cc1ccncc1`: the Potency result in experiment [1], in experiment [2], in [3] and in [4] was “inactive” each time. The max response in experiment [5] is -6.52% and 2.8%; in experiment [6] it was 2.06%; in experiment [7], 2.97%; in experiment [9], -1.99% and -3.96%. In addition, the call in [6], in [7] and in [10] was inactive.
For the molecule `COc1ccc(C2CNC(=O)C2)cc1OC1CCCC1` (stereo unspecified), the max response in experiment [5] is -1.68%; in experiment [6] it was 0.111%; in experiment [7], -13.7%; in experiment [8], 0.0275% and -1.99%; in experiment [9], -5.87%. For the same molecule, the call in experiment [5], in experiment [6], in [7], in experiment [9] and in [10] was inactive.
Consider `CC[N+](CC)(CC)CCOc1cccc(OCC[N+](CC)(CC)CC)c1OCC[N+](CC)(CC)CC`, for which the Potency entry in experiment [1], in [2], in [3] and in [4] was “inactive” throughout. Also, the max response is -17.1% and -8.63% in [5]; -0.136% in experiment [6]; -16.7% in experiment [7]; -10.5% and -5.4% in [8]; -12.2% in experiment [9]. Besides, the call in experiment [6], in experiment [7], in experiment [9] and in [10] was inactive.

Values taken from PubChem BioAssay (NCATS).
